Laboratory results reported in the supplement of paper PMC10849652.
Targets with a hit are over-represented here; the source holds about 7,900 in all. About 0.6% of all pairs of compound and target were hits.

Legend:
Assay in all cases: log2 fold change, soluble protein after heating vs DMSO (PISA); higher = thermal stabilisation; K562 cells, 10 uM, 30 min; active = over 0.2 and 3.5 SD of the protein, either way, in both replicates (recomputed)
bafetinib = compound: Cc1ccc(NC(=O)c2ccc(CN3CC[C@H](N(C)C)C3)c(C(F)(F)F)c2)cc1Nc1nccc(-c2cncnc2)n1 [bafetinib]
Method in brief: (§1)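 Aliquots of K562 cells (2×10^6 cells/mL) treated with 10 μM compound for 30 min were heated for 3 min over 48°C-58°C. After pooling and extraction in PBS with 0.5% NP-40 at 4°C, soluble protein from a 21,000xg, 90 min spin was quantified by TMTpro 16plex LC-MS/MS with channel sums equalised. Thermal stability is expressed against control samples, from duplicates, as a log2 fold change.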

[1] = compound: Cc1cccc(CC(=O)N2CCc3c2ccc(-c2cn(C)c4ncnc(N)c24)c3F)n1
Method in brief: as §1

nilotinib = compound: Cc1cn(-c2cc(NC(=O)c3ccc(C)c(Nc4nccc(-c5cccnc5)n4)c3)cc(C(F)(F)F)c2)cn1 [nilotinib]
Method in brief: as §1

[2] = compound: Cc1nc(Nc2n[nH]c3c2CN(C(=O)N[C@H](CN(C)C)c2ccccc2)C3(C)C)c2sccc2n1
Method in brief: as §1

dasatinib = compound: Cc1nc(Nc2ncc(C(=O)Nc3c(C)cccc3Cl)s2)cc(N2CCN(CCO)CC2)n1 [dasatinib]
Method in brief: as §1

[3] = compound: Cc1ncc(-c2ccnc(Nc3ccc(S(C)(=O)=O)cc3)n2)n1C(C)C
Method in brief: as §1

[4] = compound: Cn1cc(-c2ccc3c(c2)CCN3C(=O)Cc2cccc(C(F)(F)F)c2)c2c(N)ncnc21
Method in brief: as §1

[5] = compound: Cn1cc(-c2ccc3nnc(C(F)(F)c4ccc5ncccc5c4)n3n2)cn1
Method in brief: as §1

tipifarnib = compound: Cn1cncc1[C@@](N)(c1ccc(Cl)cc1)c1ccc2c(c1)c(-c1cccc(Cl)c1)cc(=O)n2C [tipifarnib]
Method in brief: as §1

mubritinib = compound: FC(F)(F)c1ccc(/C=C/c2nc(COc3ccc(CCCCn4ccnn4)cc3)co2)cc1 [mubritinib]
Method in brief: as §1

[6] = compound: NC(=O)Nc1cc(-c2cccc(F)c2)sc1C(=O)N[C@H]1CCCNC1
Method in brief: as §1

[7] = compound: NC(=O)c1cnc(N[C@@H]2CCCC[C@@H]2N)nc1Nc1cccc(-n2nccn2)c1
Method in brief: as §1

[8] = compound: NC1(c2ccc(-c3nc4ccn5c(=O)[nH]nc5c4cc3-c3ccccc3)cc2)CCC1
Method in brief: as §1

[9] = compound: NCC(=O)Nc1ccc(-n2nc(C(F)(F)F)cc2-c2ccc3c(ccc4ccccc43)c2)cc1
Method in brief: as §1

entinostat = compound: Nc1ccccc1NC(=O)c1ccc(CNC(=O)OCc2cccnc2)cc1 [entinostat]
Method in brief: as §1

vorinostat = compound: O=C(CCCCCCC(=O)Nc1ccccc1)NO [vorinostat]
Method in brief: as §1

citarinostat = compound: O=C(CCCCCCNC(=O)c1cnc(N(c2ccccc2)c2ccccc2Cl)nc1)NO [citarinostat]
Method in brief: as §1

silmitasertib = compound: O=C(O)c1ccc2c(c1)nc(Nc1cccc(Cl)c1)c1ccncc12 [silmitasertib]
Method in brief: as §1

[10] = compound: O=C1NC(=O)C(c2cnc3ccccn23)=C1c1cn2c3c(cc(F)cc13)CN(C(=O)N1CCCCC1)CC2
Method in brief: as §1

[11] = compound: c1cc(OCCN2CCCCC2)cc(-c2n[nH]c3ccc(-c4nnc[nH]4)cc23)c1
Method in brief: as §1

Measured: log2 fold change

XPO5 (UniProt Q9HAV4)
active: [8] -0.234
inactive: bafetinib -0.037 | [1] 0.036 | nilotinib -0.07 | [2] -0.118 | dasatinib -0.11 | [3] -0.054 | [4] 0.026 | [5] 0.004 | tipifarnib -0.071 | mubritinib 0.006 | [6] -0.025 | [7] -0.068 | [9] -0.074 | entinostat 0.046 | vorinostat 0.065 | citarinostat 0.068 | silmitasertib -0.003 | [10] -0.022 | [11] -0.042

TRMT61A (UniProt Q96FX7)
UniProt Q96FX7, sequence (Q96FX7 whole entry, looked up): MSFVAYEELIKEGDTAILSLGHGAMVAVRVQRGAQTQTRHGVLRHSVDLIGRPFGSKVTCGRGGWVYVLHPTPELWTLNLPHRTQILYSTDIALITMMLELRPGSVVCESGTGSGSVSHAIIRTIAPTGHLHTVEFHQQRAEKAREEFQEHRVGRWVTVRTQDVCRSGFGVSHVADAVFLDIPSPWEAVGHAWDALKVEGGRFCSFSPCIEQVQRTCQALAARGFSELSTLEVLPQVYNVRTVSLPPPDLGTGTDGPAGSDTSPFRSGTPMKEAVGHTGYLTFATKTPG
inactive: bafetinib -0.051 | [1] 0.047 | nilotinib 0.036 | [2] 0.046 | dasatinib 0.011 | [3] -0.07 | [4] -0.11 | [5] -0.016 | tipifarnib 0.043 | mubritinib -0.125 | [6] 0.027 | [7] 0.017 | [8] 0.17 | [9] 0.101 | entinostat -0.029 | vorinostat 0.03 | citarinostat 0.005 | silmitasertib 0.099 | [10] 0.293 | [11] -0.146

WASHC5 (UniProt Q12768)
UniProt Q12768, sequence (Q12768 whole entry, looked up): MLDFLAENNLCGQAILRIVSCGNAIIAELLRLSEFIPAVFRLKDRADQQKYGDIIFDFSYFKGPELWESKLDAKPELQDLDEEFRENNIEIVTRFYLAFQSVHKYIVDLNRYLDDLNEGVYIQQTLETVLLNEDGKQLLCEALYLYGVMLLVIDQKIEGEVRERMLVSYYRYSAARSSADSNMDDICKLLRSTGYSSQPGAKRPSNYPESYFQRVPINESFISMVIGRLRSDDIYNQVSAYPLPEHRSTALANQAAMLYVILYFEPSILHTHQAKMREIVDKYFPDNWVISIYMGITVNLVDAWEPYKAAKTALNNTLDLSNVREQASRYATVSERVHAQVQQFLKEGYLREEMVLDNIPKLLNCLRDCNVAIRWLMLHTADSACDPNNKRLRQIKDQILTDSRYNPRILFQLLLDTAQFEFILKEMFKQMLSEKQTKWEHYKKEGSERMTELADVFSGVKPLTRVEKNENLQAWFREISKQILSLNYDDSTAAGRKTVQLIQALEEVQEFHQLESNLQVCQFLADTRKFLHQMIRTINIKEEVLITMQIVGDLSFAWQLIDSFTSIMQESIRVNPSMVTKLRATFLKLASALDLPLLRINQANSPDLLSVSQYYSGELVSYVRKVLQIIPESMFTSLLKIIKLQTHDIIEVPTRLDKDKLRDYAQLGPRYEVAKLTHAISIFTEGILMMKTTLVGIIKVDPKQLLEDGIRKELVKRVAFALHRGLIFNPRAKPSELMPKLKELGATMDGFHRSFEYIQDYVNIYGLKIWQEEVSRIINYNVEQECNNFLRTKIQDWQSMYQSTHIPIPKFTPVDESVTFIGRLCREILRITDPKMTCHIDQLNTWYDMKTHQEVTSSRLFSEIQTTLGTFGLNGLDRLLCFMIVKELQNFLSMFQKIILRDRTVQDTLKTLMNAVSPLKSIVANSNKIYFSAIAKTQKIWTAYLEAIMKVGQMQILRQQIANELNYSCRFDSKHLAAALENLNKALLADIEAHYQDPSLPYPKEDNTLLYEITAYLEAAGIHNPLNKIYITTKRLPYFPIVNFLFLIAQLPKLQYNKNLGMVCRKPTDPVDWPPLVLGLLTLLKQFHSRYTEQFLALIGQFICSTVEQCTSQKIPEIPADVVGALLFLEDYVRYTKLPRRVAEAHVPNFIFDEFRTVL
inactive: bafetinib -0.052 | [1] 0.044 | nilotinib -0.046 | [2] -0.001 | dasatinib -0.112 | [3] -0.004 | [4] 0.005 | [5] 0.086 | tipifarnib -0.001 | mubritinib 0.027 | [6] 0 | [7] -0.011 | [9] -0.047 | entinostat 0.04 | vorinostat 0.022 | citarinostat 0.074 | silmitasertib 0.045 | [10] 0.038 | [11] -0.012
active: [8] -0.232

WDR37 isoform 2 (UniProt Q9Y2I8)
inactive: bafetinib 0.039 | [1] -0.093 | nilotinib -0.073 | [2] 0.039 | dasatinib 0.005 | [3] -0.05 | [4] -0.024 | [5] 0.017 | tipifarnib 0.083 | mubritinib -0.021 | [6] -0.041 | [7] -0.01 | [8] -0.052 | [9] -0.08 | entinostat -0.004 | vorinostat -0.068 | citarinostat -0.012 | silmitasertib -0.059 | [10] 0.032 | [11] -0.162

TRMT10C (UniProt Q7L0Y3)
inactive: bafetinib -0.044 | [1] 0.107 | nilotinib -0.043 | [2] -0.066 | dasatinib -0.181 | [3] 0.012 | [4] 0.046 | [5] 0.038 | tipifarnib -0.037 | mubritinib 0.153 | [6] -0.055 | [7] -0.027 | [8] -0.137 | [9] -0.018 | entinostat 0.022 | vorinostat 0 | citarinostat -0.018 | silmitasertib -0.026 | [10] -0.075 | [11] 0.035

VARS2, A0A0G2JL52
inactive: bafetinib -0.051 | [1] 0 | nilotinib -0.043 | [2] 0.012 | dasatinib 0.009 | [3] 0.003 | [4] 0.037 | [5] -0.021 | tipifarnib -0.01 | mubritinib -0.049 | [6] 0.013 | [7] -0.01 | [8] -0.087 | [9] -0.062 | entinostat 0.028 | vorinostat 0.106 | citarinostat 0.006 | silmitasertib -0.005 | [10] -0.048 | [11] -0.017

TTI1 (UniProt O43156)
UniProt O43156, sequence (O43156 whole entry, looked up): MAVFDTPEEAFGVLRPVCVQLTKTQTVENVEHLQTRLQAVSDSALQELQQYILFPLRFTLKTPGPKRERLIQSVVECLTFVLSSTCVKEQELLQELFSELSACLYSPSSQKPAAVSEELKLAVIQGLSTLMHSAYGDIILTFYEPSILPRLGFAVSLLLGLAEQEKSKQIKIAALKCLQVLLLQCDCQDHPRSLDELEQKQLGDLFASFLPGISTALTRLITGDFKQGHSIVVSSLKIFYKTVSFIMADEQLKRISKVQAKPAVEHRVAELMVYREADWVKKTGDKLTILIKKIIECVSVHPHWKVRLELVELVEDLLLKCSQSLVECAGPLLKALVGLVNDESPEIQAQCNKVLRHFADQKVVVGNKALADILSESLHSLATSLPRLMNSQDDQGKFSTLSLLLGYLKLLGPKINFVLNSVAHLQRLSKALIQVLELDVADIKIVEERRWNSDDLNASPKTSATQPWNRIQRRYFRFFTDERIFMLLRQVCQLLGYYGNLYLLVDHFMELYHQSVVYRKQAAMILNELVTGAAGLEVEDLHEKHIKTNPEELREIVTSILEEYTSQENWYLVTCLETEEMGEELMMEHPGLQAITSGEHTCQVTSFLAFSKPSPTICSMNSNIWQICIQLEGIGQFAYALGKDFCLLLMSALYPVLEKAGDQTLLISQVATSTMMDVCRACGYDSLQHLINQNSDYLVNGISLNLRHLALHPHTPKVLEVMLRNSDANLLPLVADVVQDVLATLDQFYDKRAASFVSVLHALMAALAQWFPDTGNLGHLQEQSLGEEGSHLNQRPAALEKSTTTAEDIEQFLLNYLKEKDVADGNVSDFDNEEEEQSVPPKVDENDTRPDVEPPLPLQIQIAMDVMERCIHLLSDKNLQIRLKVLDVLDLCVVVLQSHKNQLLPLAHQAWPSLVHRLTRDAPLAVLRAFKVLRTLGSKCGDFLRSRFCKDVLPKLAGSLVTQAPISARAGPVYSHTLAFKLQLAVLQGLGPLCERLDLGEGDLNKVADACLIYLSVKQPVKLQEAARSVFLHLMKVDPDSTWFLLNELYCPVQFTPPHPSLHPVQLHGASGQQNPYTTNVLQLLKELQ
inactive: bafetinib -0.006 | [1] 0.165 | nilotinib -0.036 | [2] -0.102 | dasatinib -0.076 | [3] 0.039 | [4] 0.085 | [5] 0 | tipifarnib -0.103 | mubritinib 0.095 | [6] -0.079 | [7] -0.093 | [8] -0.181 | [9] -0.022 | entinostat 0 | vorinostat 0.142 | citarinostat 0.028 | silmitasertib 0.062 | [10] 0.057 | [11] -0.099

VPS52 (UniProt Q8N1B4)
UniProt Q8N1B4, sequence (Q8N1B4 whole entry, looked up): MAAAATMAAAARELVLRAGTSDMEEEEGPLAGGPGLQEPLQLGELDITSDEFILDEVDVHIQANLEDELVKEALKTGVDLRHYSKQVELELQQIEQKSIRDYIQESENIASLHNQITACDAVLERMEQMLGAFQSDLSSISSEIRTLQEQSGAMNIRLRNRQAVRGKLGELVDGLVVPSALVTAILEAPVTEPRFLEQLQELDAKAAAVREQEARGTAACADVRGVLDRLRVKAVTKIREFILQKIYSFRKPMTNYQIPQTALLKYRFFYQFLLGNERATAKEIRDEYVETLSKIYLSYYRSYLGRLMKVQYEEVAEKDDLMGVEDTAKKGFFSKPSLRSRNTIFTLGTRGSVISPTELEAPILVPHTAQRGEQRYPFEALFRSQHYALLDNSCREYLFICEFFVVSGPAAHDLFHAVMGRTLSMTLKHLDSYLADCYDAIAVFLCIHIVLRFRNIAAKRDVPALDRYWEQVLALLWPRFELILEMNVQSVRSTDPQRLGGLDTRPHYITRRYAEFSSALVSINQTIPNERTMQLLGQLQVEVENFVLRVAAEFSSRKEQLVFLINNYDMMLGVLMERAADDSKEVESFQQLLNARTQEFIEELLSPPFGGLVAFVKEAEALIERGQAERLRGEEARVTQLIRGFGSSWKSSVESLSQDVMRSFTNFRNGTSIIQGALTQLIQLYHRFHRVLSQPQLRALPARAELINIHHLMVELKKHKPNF
inactive: bafetinib -0.005 | [1] -0.031 | nilotinib -0.085 | [2] -0.086 | dasatinib -0.071 | [3] 0.091 | [4] 0.001 | [5] -0.016 | tipifarnib -0.089 | mubritinib 0 | [6] 0.065 | [7] -0.005 | [8] -0.132 | [9] -0.039 | entinostat 0.037 | vorinostat 0.086 | citarinostat 0.015 | silmitasertib 0.08 | [10] 0.02 | [11] 0.016

WDR47 (UniProt O94967)
UniProt O94967, sequence (O94967 whole entry, looked up): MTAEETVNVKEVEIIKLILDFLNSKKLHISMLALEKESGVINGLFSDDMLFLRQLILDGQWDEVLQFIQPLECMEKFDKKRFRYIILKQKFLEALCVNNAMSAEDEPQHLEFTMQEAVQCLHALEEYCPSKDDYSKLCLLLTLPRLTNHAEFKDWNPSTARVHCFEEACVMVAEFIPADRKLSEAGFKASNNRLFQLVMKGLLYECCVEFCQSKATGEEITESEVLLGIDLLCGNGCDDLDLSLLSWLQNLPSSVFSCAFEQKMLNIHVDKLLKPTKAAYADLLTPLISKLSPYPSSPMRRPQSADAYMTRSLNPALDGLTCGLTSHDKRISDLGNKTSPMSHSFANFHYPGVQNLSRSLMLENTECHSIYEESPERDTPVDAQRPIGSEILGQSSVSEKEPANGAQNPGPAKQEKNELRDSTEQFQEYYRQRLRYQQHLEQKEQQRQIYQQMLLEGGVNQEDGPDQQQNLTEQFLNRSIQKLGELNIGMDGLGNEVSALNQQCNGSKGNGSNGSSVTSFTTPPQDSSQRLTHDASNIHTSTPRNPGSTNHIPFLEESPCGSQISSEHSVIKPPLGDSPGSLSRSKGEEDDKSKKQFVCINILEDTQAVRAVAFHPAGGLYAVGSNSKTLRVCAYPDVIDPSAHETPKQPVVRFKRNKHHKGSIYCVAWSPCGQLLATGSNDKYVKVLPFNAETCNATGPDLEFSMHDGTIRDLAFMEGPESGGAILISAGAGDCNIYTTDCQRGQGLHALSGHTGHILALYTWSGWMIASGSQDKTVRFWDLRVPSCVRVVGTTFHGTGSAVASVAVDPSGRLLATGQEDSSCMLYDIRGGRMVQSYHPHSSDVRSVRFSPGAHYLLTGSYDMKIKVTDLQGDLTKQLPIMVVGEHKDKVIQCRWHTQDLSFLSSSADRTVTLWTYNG
inactive: bafetinib 0.042 | [1] 0.004 | nilotinib 0.02 | [2] -0.046 | dasatinib -0.036 | [3] 0.067 | [4] 0.002 | [5] 0.033 | tipifarnib 0.039 | mubritinib -0.147 | [6] 0.072 | [7] -0.023 | [9] -0.065 | entinostat 0.002 | vorinostat -0.014 | citarinostat 0.014 | silmitasertib 0.089 | [10] 0.004 | [11] 0.282
active: [8] -0.224

TSG101 (UniProt Q99816)
UniProt Q99816, sequence (Q99816 whole entry, looked up): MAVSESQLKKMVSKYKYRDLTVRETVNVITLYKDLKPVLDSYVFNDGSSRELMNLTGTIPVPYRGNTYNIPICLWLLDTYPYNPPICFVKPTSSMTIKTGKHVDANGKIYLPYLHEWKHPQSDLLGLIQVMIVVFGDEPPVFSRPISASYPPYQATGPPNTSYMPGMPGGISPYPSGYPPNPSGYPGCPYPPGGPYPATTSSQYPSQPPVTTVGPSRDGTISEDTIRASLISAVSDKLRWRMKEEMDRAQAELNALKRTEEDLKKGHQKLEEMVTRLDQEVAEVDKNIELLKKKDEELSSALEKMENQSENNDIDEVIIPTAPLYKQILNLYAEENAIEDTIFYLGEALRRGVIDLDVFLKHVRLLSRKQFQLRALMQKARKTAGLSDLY
inactive: bafetinib -0.096 | [1] -0.034 | nilotinib -0.014 | [2] -0.081 | dasatinib -0.092 | [3] -0.007 | [4] 0.033 | [5] -0.024 | tipifarnib -0.033 | mubritinib 0.052 | [6] -0.02 | [7] -0.082 | [8] -0.157 | [9] -0.033 | entinostat 0.038 | vorinostat -0.007 | citarinostat 0.053 | silmitasertib 0.025 | [10] -0.103 | [11] 0.025

TYW1 (UniProt Q9NV66)
inactive: bafetinib -0.003 | [1] 0.033 | nilotinib -0.107 | [2] -0.005 | dasatinib 0.015 | [3] 0.04 | [4] -0.001 | [5] -0.085 | tipifarnib -0.041 | mubritinib -0.075 | [6] -0.022 | [7] 0.05 | [8] 0.004 | [9] 0.013 | entinostat 0.028 | vorinostat -0.056 | citarinostat 0.053 | silmitasertib 0.039 | [10] -0.141 | [11] -0.007

WASHC2C, A0A096LPC5
inactive: bafetinib -0.144 | [1] -0.335 | nilotinib 0.093 | [2] -0.101 | dasatinib 0.13 | [3] -0.003 | [4] -0.016 | [5] -0.082 | tipifarnib 0.283 | mubritinib 0.123 | [6] -0.084 | [7] -0.208 | [8] -0.06 | [9] -0.058 | entinostat -0.015 | vorinostat -0.209 | citarinostat -0.113 | silmitasertib 0.361 | [10] 0.001 | [11] -0.151

UPF3B (UniProt Q9BZI7)
inactive: bafetinib 0.108 | [1] 0.055 | nilotinib -0.15 | [2] 0.098 | dasatinib 0.143 | [3] -0.085 | [4] -0.225 | [5] -0.24 | tipifarnib 0.106 | mubritinib -0.098 | [6] 0.092 | [7] 0.11 | [8] 0.315 | [9] 0.096 | entinostat -0.079 | vorinostat 0 | citarinostat -0.125 | silmitasertib 0.149 | [10] 0.245 | [11] -0.278

TNPO2 (UniProt O14787)
inactive: bafetinib -0.004 | [1] 0.129 | nilotinib -0.122 | [2] -0.111 | dasatinib -0.173 | [3] -0.087 | [4] -0.076 | [5] -0.011 | tipifarnib -0.011 | mubritinib 0.043 | [6] 0.015 | [7] -0.174 | [8] -0.268 | [9] -0.054 | entinostat 0.064 | vorinostat -0.008 | citarinostat 0.047 | silmitasertib 0.059 | [10] -0.04 | [11] -0.124

U2AF2 (UniProt P26368)
UniProt P26368, sequence (P26368 whole entry, looked up): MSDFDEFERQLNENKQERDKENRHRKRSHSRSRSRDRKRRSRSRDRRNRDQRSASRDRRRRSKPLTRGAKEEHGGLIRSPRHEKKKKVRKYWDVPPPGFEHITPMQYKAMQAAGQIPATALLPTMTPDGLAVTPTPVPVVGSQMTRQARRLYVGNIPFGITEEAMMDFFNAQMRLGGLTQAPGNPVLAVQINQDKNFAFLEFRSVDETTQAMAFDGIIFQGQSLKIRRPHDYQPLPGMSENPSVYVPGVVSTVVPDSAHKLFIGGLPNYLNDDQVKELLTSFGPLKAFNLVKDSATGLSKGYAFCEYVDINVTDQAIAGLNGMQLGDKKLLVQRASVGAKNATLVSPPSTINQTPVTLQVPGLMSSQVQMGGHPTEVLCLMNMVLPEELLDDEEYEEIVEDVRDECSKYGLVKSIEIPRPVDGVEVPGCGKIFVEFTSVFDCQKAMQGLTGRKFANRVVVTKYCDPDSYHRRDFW
inactive: bafetinib -0.019 | nilotinib -0.003 | dasatinib 0.018 | [3] 0.049 | [4] -0.011 | [5] -0.044 | tipifarnib 0.045 | mubritinib -0.051 | [6] -0.125 | [7] -0.021 | [8] 0.033 | [9] -0.051 | entinostat -0.031 | vorinostat -0.129 | citarinostat -0.014 | silmitasertib -0.049 | [10] 0.113 | [11] -0.09
active: [1] -0.241 | [2] -1.66

UGGT1 (UniProt Q9NYU2)
inactive: bafetinib -0.005 | [1] -0.007 | nilotinib -0.015 | [2] 0.016 | dasatinib -0.007 | [3] -0.036 | [4] -0.017 | [5] -0.001 | tipifarnib -0.026 | mubritinib -0.043 | [6] 0.028 | [7] -0.025 | [8] -0.06 | [9] 0.017 | entinostat -0.001 | vorinostat -0.004 | citarinostat 0.047 | silmitasertib 0.01 | [10] -0.025 | [11] -0.035
